Screens from PubChem BioAssay.
PLC-gamma1 inh = PLC-gamma1 enzyme inhibitors, primary screen, biochemical, fluorescence, purified enzyme | 1-phosphatidylinositol 4,5-bisphosphate phosphodiesterase gamma-1 (Homo sapiens), P19174 | fluorogenic substrate | inhibition, % at 12.2 µM | 0.84% of 370,000 active; in the data active = inhibition above about 9.5%
proKLK7 act = proKLK7 zymogen activators, primary screen, biochemical, fluorescence intensity; Kallikrein-7 (Homo sapiens), P49862; purified proKLK7, EDANS-DABCYL substrate fluorescence; 100% is mature enzyme control, 0% vehicle; activation, % at 7 µM; 0.9% of 370,000 active; AID 652039, 2013;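 active = activation above the mean of all tested compounds plus 3 SD, computed per campaign excluding outliers beyond control limits, cut at about 13% in these data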
HGIII-sPLA2 inh = human group III sPLA2 inhibitors, primary screen, biochemical, QFRET, BODIPY PC-A2 liposome substrate | QFRET BODIPY PC-A2 liposome hydrolysis, fluorescence | AID 743126, 2013 | Group 3 secretory phospholipase A2 (Homo sapiens), Q9NZ20 | 0.56% of 370,000 active | inhibition, % at 12.2 µM;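 active = inhibition above mean plus 3 SD of compounds lying within the high and low control bounds, cut at about 19% in these data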;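 note: 0% = median of test compound wells and 100% = no enzyme DMSO wells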
ADAM17 inh = ADAM17 inhibitors, primary screen, biochemical, QFRET; Disintegrin and metalloproteinase domain-containing protein 17 (Homo sapiens), P78536; recombinant ADAM17, EDANS/DABCYL FRET peptide cleavage; inhibition, % at 6.95 µM; 0.83% of 370,000 active;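 active = inhibition above the mean of compounds lying between control limits plus 3 SD, set per campaign, cut at about 8.5% in these data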;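 note: 0% = DMSO-only wells as the low control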
PLC-beta3 inh = human PLC-beta3 inhibitors, primary screen, biochemical, fluorescence | Purified PLC-beta3, fluorogenic substrate | 1-phosphatidylinositol 4,5-bisphosphate phosphodiesterase beta-3 (Homo sapiens), Q01970 | 0.18% of 370,000 active | inhibition, % at 12.2 µM; in the data active = inhibition above about 11%;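 note: 0% = median of compound wells on plate and 100% = full blocker control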
ADAM10 inh = human ADAM10 inhibitors, primary screen, biochemical, QFRET, HTS; Disintegrin and metalloproteinase domain-containing protein 10 (Homo sapiens), O14672; recombinant ADAM10, EDANS/DABCYL FRET peptide cleavage, 3 h; inhibition, % at 7 µM; 0.62% of 370,000 active;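 active = inhibition above a per-campaign cutoff equal to the mean of compounds falling between control-based bounds plus 3 SD, cut at about 20% in these data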;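 note: 0% = DMSO wells while the 100% control is not disclosed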
Target sequence (O14672 214-748 limits assumed): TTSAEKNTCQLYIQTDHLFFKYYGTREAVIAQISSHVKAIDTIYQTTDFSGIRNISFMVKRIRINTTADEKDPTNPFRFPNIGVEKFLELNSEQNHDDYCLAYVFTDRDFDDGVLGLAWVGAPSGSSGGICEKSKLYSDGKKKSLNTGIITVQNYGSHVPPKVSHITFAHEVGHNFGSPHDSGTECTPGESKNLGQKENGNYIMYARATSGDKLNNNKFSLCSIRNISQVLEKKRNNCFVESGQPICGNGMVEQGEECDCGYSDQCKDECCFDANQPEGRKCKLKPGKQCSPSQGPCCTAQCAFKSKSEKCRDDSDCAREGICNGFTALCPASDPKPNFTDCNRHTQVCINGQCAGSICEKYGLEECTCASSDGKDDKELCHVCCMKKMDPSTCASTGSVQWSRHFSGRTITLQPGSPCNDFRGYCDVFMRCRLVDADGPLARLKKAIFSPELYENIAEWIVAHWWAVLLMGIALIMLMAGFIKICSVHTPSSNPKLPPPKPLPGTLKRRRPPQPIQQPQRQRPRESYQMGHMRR
ADAM10 counter = ADAM10 inhibitors, counter-screen for ADAM17 exosite inhibitor project, biochemical, FRET, human ADAM10. recombinant ADAM10, EDANS/DABCYL FRET peptide cleavage, 3 h. inhibition, % at 6.95 µM. shares compounds with ADAM17 inh. AID 743256, 2014. 47% of 2,900 active;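 active = mean inhibition over the triplicate runs exceeds the activity threshold set in the earlier primary screen, cut at about 20% in these data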;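 note: 0% = DMSO wells and 100% = marimastat wells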
ADAM17 confirm = ADAM17 inhibitors, hit retest, confirmation, biochemical, QFRET peptide cleavage; shares compounds with ADAM17 inh; recombinant ADAM17, EDANS/DABCYL QFRET peptide cleavage; inhibition, % at 6.95 µM; 65% of 2,900 active; AID 743257, 2014;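 active = mean inhibition across replicates above the hit cutoff set in the primary screen, cut at about 8.5% in these data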;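 note: 0% = DMSO wells and 100% = marimastat wells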
* hit, by the source's call; . = not tested or not shown. The list is not random: actives were taken first. Their share in the collection is about 3.4%.

SMILES	PLC-gamma1 inh	proKLK7 act	HGIII-sPLA2 inh	ADAM17 inh	PLC-beta3 inh	ADAM10 inh	ADAM10 counter	ADAM17 confirm
C=CCNC(=S)N/N=C/c1ccc(C)c([N+](=O)[O-])c1	0	1	11	2	-2	4	.	.
CC12CCC(C(=O)NC(c3ccccc3)c3ccccc3)(OC1=O)C2(C)C (configuration not stated)	2	1	2	9.1*	6	12	-5	-1
N#CCc1ccc(NS(=O)(=O)c2ccc(C3CCCCC3)cc2)cc1	0	0	-41	10.0*	-1	15	24*	10*
CC1CN(Cc2c(O)ccc3c2oc(=O)c2ccccc23)CC(C)O1 (configuration not stated)	-206	0	10	-8	-274	-12	.	.
Cc1cccc(NC(=O)C2CCCN(c3nnc(-n4cccc4)s3)C2)c1C (configuration not stated)	-1	0	13	-4	8	-12	.	.
COc1ccc(-c2noc(C3CCCN(C(=O)Nc4ccc(C)c(F)c4)C3)n2)cc1 (configuration not stated)	1	0	-22	9.8*	0	5	18	9.2*
O=C(CCn1nc(-c2ccccc2)c2ccccc2c1=O)N1CCN(c2ccccc2)CC1	6	0	-7	10*	1	12	6	8
C=CCC[C@@H](Cc1ccc(F)cc1)C(=O)OC[C@H](C)NC(=O)[C@@H](CC=C)CC(=O)N(CCO)Cc1ccccc1	4	0	-48	9.8*	6	19	6	7
O=C(Nc1ccc(S(=O)(=O)NCc2cccnc2)cc1)c1ccccc1Cl	7	0	-3	3	5	8	.	.
COc1ccc(C)cc1NC(=O)CNC(c1ccccc1)c1ccccc1	1	0	-6	2	1	14	.	.
Cc1cccc2cc(C3CC(c4ccco4)=NN3S(=O)(=O)c3ccccc3)c(Cl)nc12 (configuration not stated)	-2	-1	-1	9.4*	-1	10	20*	12*
COC(=O)C1CN(Cc2cn(CCOC(C)=O)nn2)CCS(=O)(=O)N1Cc1ccc(F)cc1 (configuration not stated)	0	0	1	0	2	6	.	.
OCCOCCn1c(C2CCCN2c2nc(-c3ccc(F)cc3)cs2)nc2cc(C(F)(F)F)ccc21 (configuration not stated)	3	0	-2	9.9*	-1	12	7	7
Cc1ccc(SCc2nc(N)nc(Nc3ccccc3C)n2)cc1C	1	1	-18	9.2*	-7	17	1	2
CN(Cc1ccc(F)cc1)C(=O)c1ccc(NS(=O)(=O)c2ccc3[nH]c(=O)[nH]c3c2)cc1	0	1	-4	-2	0	-4	.	.
Cc1ccc2nc(CN(C)C(=O)[C@H]3O[C@@H](n4cnc(C(N)=O)n4)[C@H](O)[C@@H]3O)[nH]c2c1	2	0	3	-5	4	-12	.	.
Cc1nn(-c2ccccc2)c(C)c1C=NNC(=O)CSc1nc2ccccc2n1C	0	0	11	4	1	-4	.	.
Cc1ccc(-n2c(SCC(=O)Nc3cccc4ccccc34)nnc2-c2ccccc2)cc1	1	0	-3	2	0	-2	.	.
CCCOc1ccc(F)cc1-c1cc(C(=O)NCc2cccc(C(F)(F)F)c2)[nH]n1	1	0	-3	9.7*	-1	15	22*	15*
O=C(c1ccncc1)N(c1ccc2oc3c(c2c1)CCCC3)S(=O)(=O)c1ccc(F)cc1	1	0	-22	8.8*	2	17	9	7
CCC(CC)C(=O)N1CC(=O)Nc2ccc(F)cc2C1c1ccccc1 (configuration not stated)	1	1	-9	-1	-3	5	.	.
COc1ccc(C2c3c(-c4ccccc4O)n[nH]c3C(=O)N2Cc2ccco2)cc1OC (configuration not stated)	0	-1	-49	2	-6	5	.	.
CC(COc1ccc(C#N)cc1F)CN1CCC(C(O)(c2ccccc2)c2ccccc2)CC1 (configuration not stated)	0	0	-21	-1	1	-1	.	.
O=C1OCCN1C(=O)[C@H]1[C@H](c2ccc([N+](=O)[O-])cc2)C(c2ccccc2)=NN1c1ccc(Br)cc1	-6	-1	2	11*	-11	17	15	12*
CC(C)CN(CC(C)C)S(=O)(=O)c1cc([N+](=O)[O-])ccc1N1CCCCCC1	-4	-1	-1	-2	-3	3	.	.
SMILES	PLC-gamma1 inh	proKLK7 act	HGIII-sPLA2 inh	ADAM17 inh	PLC-beta3 inh	ADAM10 inh	ADAM10 counter	ADAM17 confirm
O=C(Nc1ccccc1)OCCNC(=O)c1cccc(Br)c1	2	0	-6	0	-1	9	.	.
Cc1cc(C)c2sc(N(CCN(C)C)C(=O)c3ccc4ccccc4c3)nc2c1	5	-1	-9	10*	-8	3	8	8
C[C@H](CO)N1C[C@H](C)[C@H](CN(C)C(=O)Nc2ccc(F)cc2)OCc2ccccc2-c2c(n(C)c3ccccc23)C1=O	7	1	-21	-1	-1	8	.	.
CCNC(=S)N/N=C/c1cn(Cc2ccccc2F)c2ccccc12	8	-3	0	9.1*	0	12	18	20*
CCOC(=O)C1=C(O)/C(=C\c2cccs2)N=C1C	2	0	-3	10.0*	-2	16	1	4
CC(=O)Nc1cccc(NC(=O)c2cccc(S(=O)(=O)N3CCN(Cc4ccccc4)CC3)c2)c1	5	0	-37	20*	-4	19	15	12*
CCC(C)[C@H](N)c1nnc(SCC(=O)c2ccc(Cl)cc2)o1 (some centres not stated)	-5	-1	-15	9.2*	-6	15	-8	0
COc1ccc(C(=O)COc2cccc(NC(=O)c3ccco3)c2)cc1	1	0	-8	-1	3	10	.	.
CCOc1cc(N2CCOCC2)c(OCC)cc1NC(=O)CN1C(=O)NC2(CCc3ccccc32)C1=O (configuration not stated)	6	0	15	8.8*	6	10	5	4
COP(=O)(CC(=O)OC(C)(C)C)C(CC(C)C)NC(=O)OCc1ccccc1 (configuration not stated)	-2	-1	3	-2	3	0	.	.
Cc1ccc(CN(CC(=O)N/N=C/c2ccccc2[N+](=O)[O-])S(=O)(=O)c2ccc(C)cc2)cc1	5	0	-15	9.1*	2	13	33*	14*
